The values that follow come from PubChem BioAssay (NCATS).

The structures appear in SMILES notation. Results filed as inconclusive are left out. A number with no mark means an inactive call. Calls of active or inactive are those of the source. Calls follow the shape of the dose curve; as a rule, active = well fitted cell-killing curve with a large enough effect; inconclusive = small, poorly fitted or top-dose-only effect; inactive = flat fitted curve, though single readings scatter.
% is scaled to controls: 0 for no effect and ±100 for the full control effect.

This test is described as follows: qHTS of pediatric cancer cell lines to identify multiple opportunities for drug repurposing: Primary screen for control Hh wild type fibroblast cells (AID 1347106).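 Also: a drop in luminescence marks cytotoxicity and a rise apparent proliferation; nearly all actives have a fitted effect of over 55% in size.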 The settings on record: Hh wild-type fibroblast viability, CellTiter-Glo luminescence, 48 h; series mostly up to 46 µM. The source says:
Drug repurposing or repositioning has been offered as a strategy for drug development in oncology programs. This approach has special potential for childhood cancers and other rare or orphan diseases, where the expected return on new drug development has been a disincentive to pharmaceuticals.
In this project we exploit the poly-pharmacology of drugs to discover new indications via phenotypic screening of a panel of 19 well-characterized cell lines derived from solid tumors seen in children and adolescents. The goal is to identify approved drugs with previously unrecognized anticancer properties that has the potential to reveal new mechanisms and biological processes involved in carcinogenesis or drug resistance. We employed a titration-based paradigm (quantitative high-throughput screening or qHTS), where all compounds were tested at multiple concentrations for their effect on cell viability. Concentration-response curves (CRCs) were derived directly from the primary screen, and both potency and efficacy values were used to identify compounds with robust bioactivity profiles. We screened the NIH Chemical Genomics Center (NCGC) Pharmaceutical Collection (NPC) and Mechanism Interrogation Plate (MIPE) small molecule collections of approved and investigational compounds against these cell lines; and measured metabolically active cells after 48 hours of compound treatment as a proxy for cell viability.
Assay Submitter: Nathalia J. Martinez, National Center for Advancing Translational Sciences, National Institutes of Health, Rockville, MD, USA; email: natalia.martinez@nih.gov
[1] Shen, M et al. Quantitative high-throughput phenotypic screening of pediatric cancer cell lines identifies multiple opportunities for drug repurposing. Oncotarget 2017 Dec 19;9(4):4758-4772. PMID 29435139.
The cells were obtained from University of North Carolina (UNC), Pediatric Preclinical Testing Program (PPT), and Coriell Institute (CI).
qHTS cell viability assay:
Cells were assayed in growth media at a density of 500-1,000 cells/well. Five microliters of cells were dispensed into 1,536-well, white, solid-bottom, TC-treated plates (Greiner Bio One) using a multidrop dispenser and incubated at 37 degrees C, 5% CO2, under a humidified atmosphere for 5 hours. Twenty-three nanoliters of compounds and controls (neutral control DMSO or positive control bortezomib at final concentration of 2.3 µM) were subsequently transferred by Kalypsys pintool. For primary screens, the MIPE collection was tested at 11-point dilutions (final concentrations range from 0.78 nM to 46 µM) and the NPC collection at 8-point dilutions (final concentrations range from 0.59 nM to 46 µM). Compounds tested in follow-up screens were assayed at 11-point dilutions. Cells were incubated for 48 hours, followed by addition of 3 µL of CellTiter-Glo (Promega). After a 15 min incubation at room temperature, samples were analyzed for luminescence intensity using a ViewLux High-throughput CCD imager equipped with clear filters.
(Quantitative high-throughput screening tests each substance at several concentrations.)
With `Oc1ccc(C(O)CNCCCCCCNCC(O)c2ccc(O)c(O)c2)cc1O` (stereo not given), the molecule was called inactive.

As for `CN(N=O)C(=O)N[C@@H]1[C@@H](O)[C@H](O)[C@@H](CO)O[C@@H]1O`, the call was inactive.

For the molecule `Cc1ccc2nc(N)[nH]c(=O)c2c1Sc1ccncc1`, the molecule was classed as inactive.

With `C[C@H]1O[C@@H](n2cc(F)c(=O)[nH]c2=O)[C@H](O)[C@@H]1O`, the molecule was classed as inactive.

Consider `NC(=O)c1ncn([C@@H]2O[C@H](CO)[C@@H](O)[C@H]2O)c1N`, for which the molecule was called inactive.

For the molecule `CC1CC(OC(=O)C(O)c2ccccc2)CC(C)(C)N1C` (stereo not given), the molecule was called inactive.

In the case of `CCCCCCCCCCCCOS(=O)(=O)O`, the molecule was called inactive.

In the case of `CN(C)CCCN1c2ccccc2CCc2ccccc21`, the call was inactive.

On to `NC(=O)NNc1ccccc1`, for which the molecule was called inactive.

As for `Cc1cc2nc3c(=O)[nH]c(=O)nc-3n(C[C@H](O)[C@H](O)[C@H](O)CO)c2cc1C`, the outcome was inactive.

For the molecule `N[C@H]1C(O)O[C@H](CO)[C@@H](O)[C@@H]1O` (stereo not given in full), the molecule was called inactive.

As for `COc1cc(C(=O)N2CCOCC2)cc(OC)c1OC`, the molecule was classed as inactive.

On to `OC[C@H]1O[C@@H](O[C@@H]2[C@@H](CO)O[C@](O)(CO)[C@H]2O)[C@H](O)[C@@H](O)[C@H]1O`, for which the result was inactive.

In the case of `CN1CCN(C2Cc3ccccc3Sc3ccc(Cl)cc32)CC1` (stereo not given), the result was inactive.

Consider `CC(O)COc1ccccc1` (stereo not given), for which the call was inactive.

`Nc1nc2c(ncn2CCC(CO)CO)c(=O)[nH]1`: the outcome was inactive.

`NCCNCCNCCNCCN`: the activity change, negative = cytotoxic was -0.844% [at 9.22 µM].

As to `CCN(CC)CCOC(=O)C1(C2CCCCC2)CCCCC1`, the result was inactive.

As to `COCCOC(=O)C1=C(C)NC(C)=C(C(=O)OC/C=C/c2ccccc2)C1c1cccc([N+](=O)[O-])c1` (stereo not given), the outcome was inactive.

On to `C[C@@H]1CN(c2c(F)c(F)c3c(=O)c(C(=O)O)cn(C4CC4)c3c2F)C[C@H](C)N1`, for which the result was inactive.

Regarding `CC1(C)CO[C@@H](CC(=O)O)CN1`, the call was inactive.

For `CCCCC(CC)COC(=O)c1ccccc1O` (stereo not given), the result was inactive.

As to `CC(=O)OCC(=O)[C@@]1(O)CC[C@H]2[C@@H]3CCC4=CC(=O)CC[C@]4(C)[C@H]3C(=O)C[C@@]21C`, the result was inactive.

With `Cn1cc[nH]c1=S`, the call was inactive.

In the case of `OCC(CO)N[C@H]1C[C@](O)(CO)[C@@H](O)[C@H](O)[C@H]1O`, the outcome was inactive.

With `O=C(Oc1ccccc1C(=O)O)c1ccccc1O`, the result was inactive.

As to `C[C@@H]1CCN(C(=O)[C@H](CCCN=C(N)N)NS(=O)(=O)c2cccc3c2NC[C@H](C)C3)[C@@H](C(=O)O)C1`, the outcome was inactive.

As for `Cc1cc(C(C#N)c2ccc(Cl)cc2)c(Cl)cc1NC(=O)c1cc(I)cc(I)c1O` (stereo not given), the molecule was called inactive.

For the molecule `CO/N=C(\C(=O)N[C@@H]1C(=O)N2C(C(=O)O)=C(CSc3nc(=O)c(O)nn3C)CS[C@H]12)c1csc(N)n1`, the molecule was classed as inactive.

`[O-][n+]1cccc(CO)c1`: the call was inactive.

Take `CCN(CC)C(=O)Nc1ccc(OCC(O)CNC(C)(C)C)c(C(C)=O)c1` (stereo not given): the molecule was called inactive.

Consider `CCOc1ccc2ccccc2c1C(=O)N[C@@H]1C(=O)N2[C@@H]1SC(C)(C)[C@@H]2C(=O)O`, for which the call was inactive.

Take `CN1CCOC(c2ccccc2)c2ccccc2C1` (stereo not given): the call was inactive.

For the molecule `O=C(O)c1ccccc1-c1ccc(C(F)(F)F)cc1`, the molecule was classed as inactive.

On to `CC(=O)O[C@@]12CO[C@@H]1C[C@H](O)[C@@]1(C)C(=O)[C@H](O)C3=C(C)[C@@H](OC(=O)[C@H](O)[C@@H](NC(=O)OC(C)(C)C)c4ccccc4)C[C@@](O)([C@@H](OC(=O)c4ccccc4)[C@H]21)C3(C)C`, for which the molecule was classed as inactive.

For the molecule `CNCCCC1c2ccccc2C=Cc2ccccc21`, the call was inactive.

On to `CC(=O)CCC(=O)O`, for which the result was inactive.

For `Nc1ccc(S(=O)(=O)Nc2nccs2)cc1`, the call was inactive.

As to `CC1(C)OC(=O)NC1=O`, the molecule was called inactive.

As for `O=Cc1ccccc1C=O`, the molecule was called inactive.
